Assay results from PubChem BioAssay AID434985 (The Scripps Research Institute Molecular Screening Center, 2010).
The list shows a part of the results.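 Rule for the calls: active = mean percent activation over triplicates above a cutoff set from solvent-only control plates; inactive = the rest.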

Molecular target: Oxytocin receptor (Homo sapiens) (UniProt P30559)
Test: human OXTR potentiators, confirmation, fluorescence, CHO-OTR cells, triplicate (AID 434985);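 note: compounds tested in the presence of an EC15 dose of oxytocin; 0% = EC15 oxytocin with DMSO and 100% = EC100 oxytocin with DMSO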
Settings: Fluo-8 calcium fluorescence, potentiation, at 3 µM, active compounds read high, scaled from low-dose to maximal oxytocin

Oxytocin receptor (Homo sapiens), sequence (P30559 whole entry, looked up): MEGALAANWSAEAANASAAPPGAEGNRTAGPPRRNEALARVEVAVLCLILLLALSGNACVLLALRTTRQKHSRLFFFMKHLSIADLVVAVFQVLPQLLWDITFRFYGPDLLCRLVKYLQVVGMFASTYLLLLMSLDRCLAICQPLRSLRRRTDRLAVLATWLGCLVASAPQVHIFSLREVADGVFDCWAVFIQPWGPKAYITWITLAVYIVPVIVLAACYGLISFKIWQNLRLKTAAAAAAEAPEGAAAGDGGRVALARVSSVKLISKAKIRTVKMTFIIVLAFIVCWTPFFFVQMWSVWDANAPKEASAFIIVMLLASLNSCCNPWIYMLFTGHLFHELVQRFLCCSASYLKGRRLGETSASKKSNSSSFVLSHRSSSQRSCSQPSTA

activation, inactive:
CNc1nnc(-c2ccco2)s1 -4.03%
CCCCNc1c(-c2ccc(OC)c(Sc3ccc(OC)cc3)c2)nc2ccc(Cl)cn12 -4.15%
Cc1cc(C)cc(NC(=O)CSc2ccccc2)c1 -0.71%
COc1cc2c(cc1OC)C(c1ccc(C)o1)CC(=O)N2 (configuration not stated) -4.74%
Cc1ccc(OCC(O)CN2CCN(CC(O)COc3ccc(C)cc3Cl)CC2)c(Cl)c1 (configuration not stated) -3.49%
CCCCn1c(N)c(N2CCOCC2)c(=O)n(CC(=O)NCCc2ccccc2)c1=O -3.12%
COCCn1c(CN(Cc2ccccc2)Cc2ccccc2)nc2c1c(=O)n(C)c(=O)n2C -1.46%
